Compounds with a hit are over-represented: about 3.2% of the library has one in this group of screens.
p53null 32C kill: qHTS Screen for Compounds that Selectively Target Cancer Cells with p53 Mutations: Cytotoxicity of p53 Null Cells at the Permissive Temperature | H1299-neo p53 null cells, ATP luminescence, 24 h, 32C | Potency, µM (highest dose often 46.1 µM), for inactives: top-dose activity change, negative = cytotoxicity, usual class: cytotoxic | hit rate 0.62% among 55,000;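 note: 0% = DMSO only and -100% = full killing by 100 µM tamoxifen; nearly all actives have a fitted effect of over 55% in size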
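AC50 values derive from Hill modelling of qHTS concentration-response data (up to 46 uM) in H1299-neo cells. Cells were treated 24 h at 32C following overnight attachment at 37C; viability was read as cellular ATP.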
PMP22 txn prim: Cell-based coincidence reporter assay to measure PMP22 gene transcription in S16 Pmp22-F2sN cells - Primary screen; S16 Pmp22-F2sN Schwann cells, FLuc/NLuc coincidence luminescence, 24 h; hit rate 2% among 43,000; Potency, µM (top dose mostly 57.5 µM), without a hit: at the top dose activity change, negative = inhibition, actives largely listed as inhibitors; AID 1508649, 2021; active = clear falling dose curves in both reporters; inconclusive = both reporters move, but less clearly or upward; inactive = either reporter flat; the % is the NLuc reporter signal
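Reporter cells (S16 Pmp22-F2sN, 500–1,000 per well) exposed to compounds for 24 h, 37C, 5% CO2; lysis with FLuc read after 10 min, then Stop&Glo and NLuc read after 10 min.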
mTORC1 inh: Acumen qHTS Assay for Inhibitors of the mTORC1 Signaling Pathway in MEF (Tsc2-/-, p53-/-) Cells: Sytravon | Tsc2-/- p53-/- MEF, phospho-rpS6 immunofluorescence/PI, 24 h | Potency, µM (series often up to 38.3 µM), for inactives: at the top dose activity change, negative = inhibition, hits mostly inhibitors | hit rate 0.78% among 44,000 | AID 493208, 2011;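 note: plate controls were DMSO for no effect and rapamycin for full effect; nearly all actives have a fitted effect of over 50% in size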
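Read-out: phospho-S6 Alexa-488 intensity over PI intensity per well, scored as % active cells using thresholds from rapamycin (7.5 nM) and DMSO controls. Tsc2-/-, p53-/- MEFs exposed to compound for 24 h; PI cell count recorded as viability.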
p53null 39C tox: qHTS Screen for Compounds that Selectively Target Cancer Cells with p53 Mutations: Cytotoxicity of p53 Null Cells at the Nonpermissive Temperature. H1299 p53-null (neo) cells, 39C, ATPlite viability, 24 h. Potency, µM (doses to about 46.1 µM), for the others: top-dose activity, negative = cell killing, hits mostly cytotoxic. hit rate 0.97% among 55,000. AID 904, 2007;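 note: 0% = DMSO only and -100% = full killing by 100 µM tamoxifen; nearly all actives have a fitted effect of over 50% in size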
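Luminescent ATP signal reported cell survival after H1299 lines (neo, p53 null; or p53 A138V) received up to 46 uM compound and 24 hr incubation at 39C.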
S16 F2sN tox: Cell viability qHTS assay in S16 Pmp22-F2sN cells; S16 Pmp22-F2sN Schwann cells (luciferase reporters placed in the Pmp22 gene) viability, CellTiter-Glo, 24 h; Potency, µM (doses to about 57.5 µM), for inactives: at the highest dose activity change, negative = cytotoxicity, usual class: cytotoxic; hit rate 0.48% among 43,000; AID 1508642, 2021; note: nearly all actives have a fitted effect of over 65% in size
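Luminescence from CellTiter-Glo, read by CCD camera after a 15 min room-temperature incubation, served as the viability signal. Reporter Schwann cells (S16 Pmp22-F2sN) had been treated with pin-transferred compounds for 24 h at 37C.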
Numbers without * were called inactive; u = inconclusive; x = not tested or not shown. Unless noted, calls come from the whole dose curve; as a rule, active = well fitted curve in the direction sought with a large enough effect; inconclusive = small, poorly fitted or top-dose-only effect, or another doubt; inactive = no such curve, though single readings can be large; an effect the other way counts as inactive or inconclusive. Unless noted, % is set by controls: 0 for no effect and ±100 for the full control effect; potency is the fitted concentration of half-maximal effect.

SMILES	p53null 32C kill	PMP22 txn prim	mTORC1 inh	p53null 39C tox	S16 F2sN tox
CCc1cccc(NC(=O)c2ccc3c(=O)n4nc(Nc5ccccc5OC)sc4nc3c2)c1	-5%	4.5µM*	-9%	u	u
COc1cc(OC)cc(C(=O)Nc2ccc3c(c2)OCCO3)c1	7.9µM*	-5%	5%	6.3µM*	u
Cc1oc(-c2cccc(Cl)c2)nc1CN1CCC(C(=O)NC(C)c2ccccc2)CC1 (stereo unspecified)	-6%	u	0%	-28%	-10%
CCN(CC)CCOC(=O)c1ccc(NC(=O)c2nn(-c3ccc(C)cc3)c(=O)c3c2c2ccccc2n3C)cc1	6.3µM*	5.1µM*	0.93µM*	4µM*	4.5µM*
CCCCSCCCNC(=O)c1cn(C)c2ccc(S(=O)(=O)N3CCCCCC3)cc2c1=O	-8%	-5%	9%	-20%	8%
CCc1nnc(NC(=O)c2nc(S(=O)(=O)Cc3cccc(C)c3)ncc2Cl)s1	53%	9.5µM*	12µM*	u	u
NC(=O)c1ccccc1N/C=C/C(=O)c1cccs1	13µM*	x	x	11µM*	x
Cc1cc(NC(=O)c2ccco2)cc(-c2nc3cc(Cl)ccc3o2)c1O	u	u	12µM*	u	-19%
COC(=O)c1ccc(Nc2nnc(-c3ccc(C)c(S(=O)(=O)N4CCN(C)CC4)c3)c3ccccc23)cc1	15%	-44%	21µM*	17%	u
CCN(CC)C(=O)Cn1c(=O)n(CCCCCC(=O)NCc2ccccc2)c(=O)c2sccc21	7%	-9%	0%	-7%	-19%
CC(=O)c1ccc(NC(=O)Cn2ncc3c4ccccc4n(Cc4ccccc4)c3c2=O)cc1	-1%	-13%	-6%	-2%	16%
Cc1nc2c(-c3ccccc3)c(C)[nH]n2c(=O)c1Cc1ccc(C(C)C)cc1	x	u	5%	x	8.9µM*
Cc1ccc(C(=O)Nc2nnc(SCC(=O)N3CCCc4ccccc43)s2)cc1	1.3µM*	x	x	x	x
CN1CCN(c2ncc3c(n2)CCN(Cc2ccc(Br)s2)C3)CC1	10%	u	-15%	-10%	0%
N#Cc1ccccc1CSc1nnc(-c2ccc(Br)cc2)o1	2%	-30%	-2%	-11%	6%
CC1CCN(c2nc(-c3ccc(C(C)(C)C)cc3)nc3ccccc23)CC1	13µM*	u	4%	13µM*	-2%
O=C(NCCCN1CCN(c2cccc(Cl)c2)CC1)Nc1ccccc1C(F)(F)F	-4%	u	-7%	u	-22%
CC1CCCCN1c1nc(-c2ccc(C(C)(C)C)cc2)nc2ccccc12 (stereo unspecified)	13µM*	-14%	-11%	16µM*	-1%
CCC1CCCCN1CCCNC(=O)c1ccc2c(c1)N(Cc1ccccc1)C(=O)c1ccccc1S2(=O)=O (stereo unspecified)	2%	u	-13%	-22%	-17%
Cc1ccc(-n2ncc(C(=O)NCCN3CCC(Cc4ccccc4)CC3)c2C2CCN(C(=O)OC(C)(C)C)CC2)cc1	u	u	u	20µM*	u
Cc1ccc(OCC(=O)Nc2ccc(C(=O)OCc3cc(=O)n4ccsc4n3)cc2)cc1C	-19%	-9%	0%	-11%	u
Cc1c(Cl)cccc1NC(=O)Cn1cc(C(=O)C2CCCCC2)c2ccccc21	14%	10µM*	-23%	u	u
CCn1c(C(=O)NCc2ccc(OC)cc2)cc2sc(Cl)cc21	u	4%	-6%	14%	19%
Cc1cccc2sc(N(Cc3cccnc3)C(=O)CCS(=O)(=O)c3ccccc3)nc12	u	u	u	13µM*	u
CCCn1c(/C=C/c2ccccc2)nc2ccccc21	16µM*	-11%	-8%	u	-5%
SMILES	p53null 32C kill	PMP22 txn prim	mTORC1 inh	p53null 39C tox	S16 F2sN tox
O=C(CCS(=O)(=O)c1nc(-c2cccs2)cc(C(F)(F)F)n1)Nc1cc(Br)ccc1O	60%	u	u	u	10µM*
COc1ccccc1-c1cc(C(F)(F)F)nc(S(=O)(=O)CCCC(=O)Nc2ccc(F)c(Cl)c2)n1	9%	-3%	9%	7%	8%
Cc1cccc(-c2nnc(SCC(=O)NC3CCCCC3)o2)c1	0%	21%	-1%	-15%	-10%
COc1ccc(-c2cc(=O)oc3c4c(ccc23)OCN(Cc2cccc(OC)c2)C4)cc1	12%	x	-5%	17%	x
O=C1CC(c2ccccc2)Cc2[nH]c(=O)c(-c3nc(-c4cccc(Cl)c4)cs3)cc21 (stereo unspecified)	22%	-21%	12µM*	-16%	u
CC(C)Oc1cccc(C2CC(=O)Nc3cc4c(cc32)OCO4)c1 (stereo unspecified)	22%	4.3µM*	6.6µM*	u	u
COc1ccccc1CCNC(=O)C1CCN(c2nnc(C)c3c(C)n(-c4ccc(C)cc4)nc23)CC1	-13%	u	-9%	10µM*	u
CCC1CCc2nc3sc(C(=O)Nc4ccc(C)cc4)c(N)c3cc2C1 (stereo unspecified)	-2%	-16%	18µM*	13%	3%
Cc1cccc(CSc2ncc(Cl)c(C(=O)Nc3nc4ccc(F)cc4s3)n2)c1	-9%	u	4%	-8%	-12%
CCOc1ccccc1NC(=O)c1sc2nc(C)cc(C)c2c1N	-1%	u	3%	4%	-2%
CCOc1c(Br)cc(C2CC(=O)Nc3cc4c(cc32)OCO4)cc1OC (stereo unspecified)	45%	u	15µM*	u	u
Cc1ccc(CS(=O)(=O)c2cn(CC(=O)N(C)c3ccccc3)c3ccccc23)cc1	-10%	u	2%	-18%	-29%
COc1ccccc1CN1C(=O)C(=O)c2cccc(C)c21	-5%	-71%	-2%	-12%	u
CC(C)Cn1c(=O)c2ccccc2n2c(-c3ccc(Br)cc3)nnc12	-1%	4%	-19%	-5%	-25%
CC(C)(C)OC(=O)N1CCC(c2c(C(=O)Nc3ccc4c(c3)OCCO4)cnn2-c2ccc(F)cc2)CC1	4%	u	-9%	22%	u
Cc1ccc2nc(-c3ccc(O)cc3)c(Nc3ccc(Cl)cc3)n2c1	28%	-35%	-2%	u	-1%
CCc1ccc2nc(N(CCN(CC)CC)C(=O)c3cccs3)sc2c1	-10%	u	-7%	-7%	-6%
